In the supplement of paper PMC12282887:
± gives the standard deviation of the averaged measurements.

Experiments:
Experiment in all cases: promoter activity interaction Z-score (Lux/OD deviation from empty-vector control); higher = stronger promoter induction by the compound
[1] = tested on: E. coli BW25113 acrABp lux reporter
In short: (§1)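 Reporter strains of E. coli BW25113 grew at 37°C in 40 µl LB Lennox in 384-well plates. Readings of OD600 and luminescence were taken every 30 min over 12 h, integrated over 0–8 h (wild type) or 1–9 h (deletion strains), and wells below 10% of the median growth value were excluded. Scores are Z-transformed residuals of growth-normalised luminescence from a fit against a control.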

[2] = tested on: E. coli BW25113 marRABp lux reporter
In short: as §1

[3] = tested on: E. coli BW25113 micFp lux reporter
In short: as §1

[4] = tested on: E. coli BW25113 ompFp lux reporter
In short: as §1

[5] = tested on: E. coli BW25113 robp lux reporter
In short: as §1

[6] = tested on: E. coli BW25113 soxSp lux reporter
In short: as §1

[7] = tested on: E. coli BW25113 tolCp lux reporter
In short: as §1

[8] = 0.011 µg/ml, genetic background: wild type
[9] = 0.011 µg/ml, genetic background: ΔmarA
[10] = 0.011 µg/ml, genetic background: Δrob
[11] = 0.011 µg/ml, genetic background: ΔsoxS
[12] = 0.022 µg/ml, genetic background: wild type
[13] = 0.022 µg/ml, genetic background: ΔmarA
[14] = 0.022 µg/ml, genetic background: Δrob
[15] = 0.022 µg/ml, genetic background: ΔsoxS
[16] = 0.044 µg/ml, genetic background: wild type
[17] = 0.044 µg/ml, genetic background: ΔmarA
[18] = 0.044 µg/ml, genetic background: Δrob
[19] = 0.044 µg/ml, genetic background: ΔsoxS
[20] = 0.13 µg/ml, genetic background: wild type
[21] = 0.13 µg/ml, genetic background: ΔmarA
[22] = 0.13 µg/ml, genetic background: Δrob
[23] = 0.13 µg/ml, genetic background: ΔsoxS
[24] = 0.26 µg/ml, genetic background: wild type
[25] = 0.26 µg/ml, genetic background: ΔmarA
[26] = 0.26 µg/ml, genetic background: Δrob
[27] = 0.26 µg/ml, genetic background: ΔsoxS
[28] = 0.52 µg/ml, genetic background: wild type
[29] = 0.52 µg/ml, genetic background: ΔmarA
[30] = 0.52 µg/ml, genetic background: Δrob
[31] = 0.52 µg/ml, genetic background: ΔsoxS

C[C@@H](O)[C@H]1C(=O)N2C(C(=O)O)=C(S[C@@H]3CN[C@H](C(=O)N(C)C)C3)[C@H](C)[C@H]12 [Meropenem]
promoter activity interaction Z-score [1, 8]: -0.325 ± 0.13
promoter activity interaction Z-score [1, 9]: -0.25 ± 1.2
promoter activity interaction Z-score [1, 10]: -0.499 ± 0.11
promoter activity interaction Z-score [1, 11]: -0.443 ± 0.38
promoter activity interaction Z-score [1, 12]: -0.443 ± 0.2
promoter activity interaction Z-score [1, 13]: 0.239 ± 0.72
promoter activity interaction Z-score [1, 14]: -0.429 ± 0.27
promoter activity interaction Z-score [1, 15]: -0.714 ± 0.56
promoter activity interaction Z-score [1, 16]: -0.272 ± 0.31
promoter activity interaction Z-score [1, 17]: -0.463 ± 0.48
promoter activity interaction Z-score [1, 18]: -0.0657
promoter activity interaction Z-score [1, 19]: -1.05 ± 0.84
promoter activity interaction Z-score [2, 8]: -0.451 ± 0.26
promoter activity interaction Z-score [2, 9]: -0.532 ± 0.041
promoter activity interaction Z-score [2, 10]: -0.399 ± 0.031
promoter activity interaction Z-score [2, 11]: -0.178 ± 0.1
promoter activity interaction Z-score [2, 12]: -0.13 ± 0.065
promoter activity interaction Z-score [2, 13]: -0.4 ± 0.097
promoter activity interaction Z-score [2, 14]: -0.114 ± 0.41
promoter activity interaction Z-score [2, 15]: 0.18 ± 0.22
promoter activity interaction Z-score [2, 16]: 0.785
promoter activity interaction Z-score [2, 17]: -0.754
promoter activity interaction Z-score [2, 18]: 1
promoter activity interaction Z-score [2, 19]: -0.0187
promoter activity interaction Z-score [3, 8]: -0.112 ± 0.01
promoter activity interaction Z-score [3, 9]: 0.0252 ± 0.018
promoter activity interaction Z-score [3, 10]: -0.116 ± 0.077
promoter activity interaction Z-score [3, 11]: -0.229 ± 0.14
promoter activity interaction Z-score [3, 12]: 0.415 ± 0.16
promoter activity interaction Z-score [3, 13]: -0.0395 ± 0.041
promoter activity interaction Z-score [3, 14]: 0.325 ± 0.09
promoter activity interaction Z-score [3, 15]: 0.0746 ± 0.14
promoter activity interaction Z-score [3, 16]: -0.67 ± 0.27
promoter activity interaction Z-score [3, 17]: -0.111 ± 0.099
promoter activity interaction Z-score [3, 18]: -0.153 ± 0.23
promoter activity interaction Z-score [3, 19]: 0.149 ± 0.13
promoter activity interaction Z-score [4, 8]: -0.54 ± 0.28
promoter activity interaction Z-score [4, 9]: -0.583 ± 0.092
promoter activity interaction Z-score [4, 10]: -0.754 ± 0.17
promoter activity interaction Z-score [4, 11]: -0.418 ± 0.015
promoter activity interaction Z-score [4, 12]: -0.588 ± 0.17
promoter activity interaction Z-score [4, 13]: -0.0893 ± 0.4
promoter activity interaction Z-score [4, 14]: -0.761 ± 1
promoter activity interaction Z-score [4, 15]: 0.398 ± 0.68
promoter activity interaction Z-score [4, 16]: -2.42 ± 0.71
promoter activity interaction Z-score [4, 17]: -1.11 ± 1.2
promoter activity interaction Z-score [4, 18]: -3.33
promoter activity interaction Z-score [4, 19]: -0.548 ± 0.013
promoter activity interaction Z-score [5, 8]: 0.101 ± 0.27
promoter activity interaction Z-score [5, 9]: -0.585 ± 0.075
promoter activity interaction Z-score [5, 10]: -0.128 ± 0.22
promoter activity interaction Z-score [5, 11]: -0.321 ± 0.77
promoter activity interaction Z-score [5, 12]: -0.965 ± 0.67
promoter activity interaction Z-score [5, 13]: 0.101 ± 0.13
promoter activity interaction Z-score [5, 14]: -0.78 ± 0.081
promoter activity interaction Z-score [5, 15]: 0.872 ± 0.96
promoter activity interaction Z-score [5, 16]: -1.9
promoter activity interaction Z-score [5, 17]: -1.13 ± 0.46
promoter activity interaction Z-score [5, 18]: -2.08 ± 0.078
promoter activity interaction Z-score [5, 19]: -1.54 ± 0.12
promoter activity interaction Z-score [6, 8]: -0.0716 ± 0.075
promoter activity interaction Z-score [6, 9]: -0.0983 ± 0.033
promoter activity interaction Z-score [6, 10]: -0.37 ± 0.018
promoter activity interaction Z-score [6, 11]: 0.00722 ± 0.14
promoter activity interaction Z-score [6, 12]: -0.334 ± 0.51
promoter activity interaction Z-score [6, 13]: -0.124 ± 0.17
promoter activity interaction Z-score [6, 14]: -0.218 ± 0.073
promoter activity interaction Z-score [6, 15]: 0.588 ± 0.26
promoter activity interaction Z-score [6, 17]: -1.21
promoter activity interaction Z-score [6, 18]: -0.982 ± 0.23
promoter activity interaction Z-score [6, 19]: 0.387 ± 0.062
promoter activity interaction Z-score [7, 8]: -0.834 ± 0.2
promoter activity interaction Z-score [7, 9]: -1.09 ± 0.39
promoter activity interaction Z-score [7, 10]: -0.937 ± 0.21
promoter activity interaction Z-score [7, 11]: -0.582 ± 0.57
promoter activity interaction Z-score [7, 12]: -0.873 ± 0.14
promoter activity interaction Z-score [7, 13]: -0.075 ± 1
promoter activity interaction Z-score [7, 14]: -1.42 ± 0.33
promoter activity interaction Z-score [7, 15]: -0.223 ± 0.39
promoter activity interaction Z-score [7, 16]: -1.14
promoter activity interaction Z-score [7, 17]: -0.703
promoter activity interaction Z-score [7, 18]: -1.44 ± 0.34
promoter activity interaction Z-score [7, 19]: 0.705

CNC(C)C1CCC(N)C(OC2C(N)CC(N)C(OC3OCC(C)(O)C(NC)C3O)C2O)O1 (configuration not stated) [Gentamicin]
promoter activity interaction Z-score [1, 20]: -0.258 ± 0.098
promoter activity interaction Z-score [1, 21]: 0.731 ± 0.32
promoter activity interaction Z-score [1, 22]: 0.126 ± 0.055
promoter activity interaction Z-score [1, 23]: 0.158 ± 0.14
promoter activity interaction Z-score [1, 24]: -0.117 ± 0.18
promoter activity interaction Z-score [1, 25]: 0.35 ± 0.15
promoter activity interaction Z-score [1, 26]: 0.483 ± 0.18
promoter activity interaction Z-score [1, 27]: 0.0843 ± 0.06
promoter activity interaction Z-score [1, 28]: 0.311 ± 0.023
promoter activity interaction Z-score [1, 29]: 0.396 ± 0.21
promoter activity interaction Z-score [1, 30]: 0.801 ± 0.45
promoter activity interaction Z-score [1, 31]: 0.744 ± 0.39
promoter activity interaction Z-score [2, 20]: -0.229 ± 0.24
promoter activity interaction Z-score [2, 21]: -0.193 ± 0.19
promoter activity interaction Z-score [2, 22]: -0.0111 ± 0.062
promoter activity interaction Z-score [2, 23]: 0.027 ± 0.11
promoter activity interaction Z-score [2, 24]: -0.22 ± 0.026
promoter activity interaction Z-score [2, 25]: -0.108 ± 0.19
promoter activity interaction Z-score [2, 26]: -0.0765 ± 0.087
promoter activity interaction Z-score [2, 27]: 0.17 ± 0.086
promoter activity interaction Z-score [2, 28]: 0.575 ± 0.65
promoter activity interaction Z-score [2, 29]: 0.543 ± 0.31
promoter activity interaction Z-score [2, 30]: 0.678 ± 1
promoter activity interaction Z-score [2, 31]: 0.166
promoter activity interaction Z-score [3, 20]: -0.256 ± 0.0079
promoter activity interaction Z-score [3, 21]: -0.00364 ± 0.024
promoter activity interaction Z-score [3, 22]: -0.0412 ± 0.1
promoter activity interaction Z-score [3, 23]: 0.232 ± 0.23
promoter activity interaction Z-score [3, 24]: -0.302 ± 0.26
promoter activity interaction Z-score [3, 25]: 0.035 ± 0.072
promoter activity interaction Z-score [3, 26]: 0.115 ± 0.15
promoter activity interaction Z-score [3, 27]: 0.509 ± 0.23
promoter activity interaction Z-score [3, 28]: -0.614 ± 0.016
promoter activity interaction Z-score [3, 29]: 0.0535 ± 0.039
promoter activity interaction Z-score [3, 30]: 0.114 ± 0.013
promoter activity interaction Z-score [3, 31]: 0.235 ± 0.36
promoter activity interaction Z-score [4, 20]: -0.504 ± 0.27
promoter activity interaction Z-score [4, 21]: -0.192 ± 0.27
promoter activity interaction Z-score [4, 22]: 0.285 ± 0.14
promoter activity interaction Z-score [4, 23]: 0.28 ± 0.15
promoter activity interaction Z-score [4, 24]: -1.09 ± 0.052
promoter activity interaction Z-score [4, 25]: -0.0939 ± 0.49
promoter activity interaction Z-score [4, 26]: -0.00259 ± 0.23
promoter activity interaction Z-score [4, 27]: 0.504 ± 0.56
promoter activity interaction Z-score [4, 28]: -0.826
promoter activity interaction Z-score [4, 29]: -0.127 ± 0.14
promoter activity interaction Z-score [4, 30]: -0.414
promoter activity interaction Z-score [4, 31]: 0.191 ± 0.32
promoter activity interaction Z-score [5, 20]: -0.805 ± 0.067
promoter activity interaction Z-score [5, 21]: -0.513 ± 0.77
promoter activity interaction Z-score [5, 22]: 0.0663 ± 0.25
promoter activity interaction Z-score [5, 23]: -0.014 ± 0.43
promoter activity interaction Z-score [5, 24]: -0.862 ± 1.1
promoter activity interaction Z-score [5, 25]: 0.245 ± 0.6
promoter activity interaction Z-score [5, 26]: -0.248 ± 0.75
promoter activity interaction Z-score [5, 27]: 0.869 ± 0.64
promoter activity interaction Z-score [5, 28]: -1.31 ± 0.28
promoter activity interaction Z-score [5, 29]: -0.148 ± 0.081
promoter activity interaction Z-score [5, 30]: -1.14 ± 0.47
promoter activity interaction Z-score [5, 31]: -0.192 ± 0.46
promoter activity interaction Z-score [6, 20]: -0.176 ± 0.037
promoter activity interaction Z-score [6, 21]: 0.0574 ± 0.0087
promoter activity interaction Z-score [6, 22]: 0.128 ± 0.056
promoter activity interaction Z-score [6, 23]: 0.247 ± 0.13
promoter activity interaction Z-score [6, 24]: -0.318 ± 0.11
promoter activity interaction Z-score [6, 25]: -0.0384 ± 0.093
promoter activity interaction Z-score [6, 26]: 0.0805 ± 0.022
promoter activity interaction Z-score [6, 27]: 0.308 ± 0.14
promoter activity interaction Z-score [6, 28]: -0.16 ± 0.27
promoter activity interaction Z-score [6, 29]: -0.404 ± 0.039
promoter activity interaction Z-score [6, 30]: -0.462 ± 0.067
promoter activity interaction Z-score [6, 31]: 0.162 ± 0.49
promoter activity interaction Z-score [7, 20]: -0.827 ± 0.069
promoter activity interaction Z-score [7, 21]: 0.61 ± 0.68
promoter activity interaction Z-score [7, 22]: -0.223 ± 0.083
promoter activity interaction Z-score [7, 23]: 0.974 ± 0.11
promoter activity interaction Z-score [7, 24]: -0.519 ± 0.51
promoter activity interaction Z-score [7, 25]: 0.897 ± 0.19
promoter activity interaction Z-score [7, 26]: 0.252 ± 0.61
promoter activity interaction Z-score [7, 27]: 0.0714 ± 0.32
promoter activity interaction Z-score [7, 28]: -0.626 ± 0.67
promoter activity interaction Z-score [7, 29]: -0.251 ± 0.16
promoter activity interaction Z-score [7, 30]: -0.791 ± 0.011
promoter activity interaction Z-score [7, 31]: 0.133 ± 0.12
